# Inconclusive results are not listed. Activity calls are given as the source filed them. The calls were made as follows, unless noted: active = hit-call score of the fitted dose curve at least 0.9, where 1 is the maximum; inactive = score below 0.9.
# Legend:
# [1] = ATG_PXRE_CIS: Attagene CIS-FACTORIAL HepG2 Assay for human Pregnane X Receptor Element (PXRE) (AID 2282957); details: HepG2 Attagene CIS-FACTORIAL PXRE reporter, mRNA; actives raise or lower the signal
# How it was run: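 Read-out: fluorescence of reporter-specific RT-PCR products resolved by capillary electrophoresis, fitted bidirectionally relative to DMSO. Human HepG2 liver cells carried transfected cis-promoter reporter units and were exposed to chemicals for 24 h.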
# [2] = ATG_PPRE_CIS: Attagene CIS-FACTORIAL HepG2 Assay for human Peroxisome Proliferator-activated Response Element (PPRE) (AID 2282958); details: HepG2 PPRE cis-element reporter, Attagene transcription factor profiling; actives raise or lower the signal
# How it was run: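 In this cell-based multiplex, a PPRE cis element drives a reporter sequence in transiently transfected HepG2 cells. Following 24 h treatment, labeled cDNA amplicons are sized and quantified by capillary electrophoresis, with DMSO defining baseline.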
# [3] = ATG_RORE_CIS: Attagene CIS-FACTORIAL HepG2 Assay for human RAR-related Orphan Receptor Element (RORE) (AID 2282959); details: HepG2 Attagene cis-factorial RORE reporter, mRNA; actives raise or lower the signal
# How it was run: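 Endogenous factor activity at a cis response element is read as reporter transcript levels in HepG2 cells, 24 h post-dose. Transcripts are quantified by RT-PCR with capillary electrophoresis, and data fitted in both directions against DMSO.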
# [4] = ATG_Sox_CIS: Attagene CIS-FACTORIAL HepG2 Assay for human SRY-box transcription factor (SOX) (AID 2282960); details: HepG2 Attagene cis-factorial SOX reporter, mRNA; actives raise or lower the signal
# How it was run: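 Measures mRNA induction of a SOX1-associated reporter in HepG2 after 24 h dosing. Fluorescently labelled RT-PCR fragments are separated by capillary electrophoresis, and gain or loss relative to DMSO control is fitted.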
# [5] = target: Transcription factor Sp1 (Homo sapiens) (UniProt P08047); assay: ATG_Sp1_CIS: Attagene CIS-FACTORIAL HepG2 Assay for human Specificity Protein 1 (Sp1) (AID 2282961); details: HepG2 Sp1 cis-reporter transcription, actives raise or lower the signal
# Chain of Transcription factor Sp1 (Homo sapiens) (P08047 whole entry, looked up): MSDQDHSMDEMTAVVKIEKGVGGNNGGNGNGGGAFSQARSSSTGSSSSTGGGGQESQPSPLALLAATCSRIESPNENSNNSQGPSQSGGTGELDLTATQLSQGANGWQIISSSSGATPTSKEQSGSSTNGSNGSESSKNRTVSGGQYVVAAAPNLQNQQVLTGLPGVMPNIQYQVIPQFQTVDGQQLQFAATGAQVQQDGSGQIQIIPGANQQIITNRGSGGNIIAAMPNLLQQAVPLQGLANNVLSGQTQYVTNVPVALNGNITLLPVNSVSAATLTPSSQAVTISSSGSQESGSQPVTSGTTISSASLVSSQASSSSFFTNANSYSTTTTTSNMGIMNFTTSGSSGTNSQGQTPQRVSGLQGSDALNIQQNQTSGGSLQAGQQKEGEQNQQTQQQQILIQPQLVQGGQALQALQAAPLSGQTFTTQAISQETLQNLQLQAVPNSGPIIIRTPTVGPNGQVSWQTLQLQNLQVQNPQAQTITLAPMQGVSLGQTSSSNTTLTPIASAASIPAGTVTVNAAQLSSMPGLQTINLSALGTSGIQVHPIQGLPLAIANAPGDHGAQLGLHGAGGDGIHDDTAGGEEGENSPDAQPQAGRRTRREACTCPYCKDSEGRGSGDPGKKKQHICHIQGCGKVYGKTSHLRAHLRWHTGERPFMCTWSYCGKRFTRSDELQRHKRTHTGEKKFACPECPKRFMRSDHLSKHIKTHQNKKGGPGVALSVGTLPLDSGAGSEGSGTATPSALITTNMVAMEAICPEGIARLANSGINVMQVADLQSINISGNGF
# How it was run: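 Cells: HepG2, transiently transfected with cis-regulated multiplexed reporters. Exposure: 24 h. Detection: reporter transcripts amplified, fluorescently labeled, restriction-digested and sized by capillary electrophoresis. Analysis: bidirectional fit relative to DMSO.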
# [6] = ATG_SREBP_CIS: Attagene CIS-FACTORIAL HepG2 Assay for human Sterol Regulatory Element Binding (SREBP) (AID 2282962); details: HepG2 Attagene cis-factorial SREBP reporter, mRNA; actives raise or lower the signal
# How it was run: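 Readout: fluorescent reporter-transcript peaks resolved by capillary electrophoresis after RT-PCR. Cells were human HepG2 carrying transfected cis-promoter reporter constructs, dosed for 24 h. Gain or loss of signal was fitted against DMSO controls.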
# [7] = target: Signal transducer and activator of transcription 3 (Homo sapiens) (UniProt P40763); assay: ATG_STAT3_CIS: Attagene CIS-FACTORIAL HepG2 Assay for human Signal Transducer and Activator of Transcription 3 (STAT3) (AID 2282963); details: HepG2, Attagene cis-factorial STAT3 reporter transcription; actives raise or lower the signal
# Chain of Signal transducer and activator of transcription 3 (Homo sapiens) (P40763 whole entry, looked up): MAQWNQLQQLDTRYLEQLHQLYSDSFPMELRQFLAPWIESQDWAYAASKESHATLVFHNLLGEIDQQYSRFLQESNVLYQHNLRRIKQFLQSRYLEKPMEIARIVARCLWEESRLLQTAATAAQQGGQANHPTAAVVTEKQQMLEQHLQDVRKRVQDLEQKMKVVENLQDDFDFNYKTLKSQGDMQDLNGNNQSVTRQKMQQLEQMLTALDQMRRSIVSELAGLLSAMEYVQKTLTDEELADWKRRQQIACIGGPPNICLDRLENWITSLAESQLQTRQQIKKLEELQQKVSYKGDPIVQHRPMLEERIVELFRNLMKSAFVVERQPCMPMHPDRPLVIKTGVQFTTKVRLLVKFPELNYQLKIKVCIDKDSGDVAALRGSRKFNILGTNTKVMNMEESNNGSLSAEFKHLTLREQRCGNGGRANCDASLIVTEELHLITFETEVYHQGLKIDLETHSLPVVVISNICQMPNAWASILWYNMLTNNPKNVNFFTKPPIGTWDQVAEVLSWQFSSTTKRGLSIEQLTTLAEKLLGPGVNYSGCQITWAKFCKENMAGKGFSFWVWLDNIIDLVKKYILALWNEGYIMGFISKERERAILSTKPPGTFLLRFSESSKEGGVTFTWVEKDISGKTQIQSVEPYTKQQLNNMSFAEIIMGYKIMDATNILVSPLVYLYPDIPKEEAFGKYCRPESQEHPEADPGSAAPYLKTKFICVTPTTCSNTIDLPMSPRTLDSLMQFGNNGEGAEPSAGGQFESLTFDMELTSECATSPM
# How it was run: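 HepG2, MRTU-transfected, 24 h dosing. RNA → RT → PCR → FAM label → HpaI → CE. Bidirectional fit vs DMSO.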
# [8] = ATG_TA_CIS: Attagene CIS-FACTORIAL HepG2 Assay for human TA Basal Promoter (AID 2282964); details: HepG2 Attagene CIS-factorial TA basal promoter reporter; actives raise or lower the signal
# How it was run: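 Background internal-marker endpoint from a 52-component HepG2 cis-reporter panel. Cells treated 24 h; reporter transcripts quantified via RT-PCR and CE fluorescence against DMSO baseline.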
# [9] = ATG_TCF_b_cat_CIS: Attagene CIS-FACTORIAL HepG2 Assay for human T-Cell-Factor with beta-catenin (TCF/b-cat) (AID 2282965); details: HepG2 TCF/beta-catenin cis-reporter transcription, actives raise or lower the signal
# How it was run: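 HepG2 cells transiently transfected with multiple cis-promoter-regulated reporter transcription units, so endogenous transcription factor activity is measured. Reporter mRNA read 24 hours after dosing by RT-PCR, fluorescent labelling and capillary electrophoresis; bidirectional fitting against DMSO.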
# [10] = ATG_TAL_CIS: Attagene CIS-FACTORIAL HepG2 Assay for human TAL Basal Promoter (AID 2282966); details: HepG2 Attagene cis-factorial TAL promoter reporter; actives raise or lower the signal;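 also: background control endpoint measuring basal TAL promoter reporter mRNA not a specific factor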
# How it was run: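 HepG2, transient MRTU transfection, 24 h compound exposure; RNA → oligo(dT) RT → PCR → 6-FAM primer extension → HpaI digest → CE fluorescence. Bidirectional curve fit vs DMSO. Background-control readout.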
# [11] = ATG_TGFb_CIS: Attagene CIS-FACTORIAL HepG2 Assay for human Transforming Growth Factor (TGF) (AID 2282967); details: HepG2 Attagene CIS TGFb reporter, mRNA transcription; actives raise or lower the signal
# How it was run: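 Liver HepG2 line, cis-factorial reporter panel, 24 h dosing. Quantitation: RT-PCR products labeled with 6-FAM, cut with HpaI, resolved by capillary electrophoresis; DMSO-referenced bidirectional analysis.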
# [12] = ATG_VDRE_CIS: Attagene CIS-FACTORIAL HepG2 Assay for human Vitamin D Receptor Element (VDRE) (AID 2282968); details: HepG2 VDRE cis-reporter transcription, actives raise or lower the signal
# How it was run: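 Steps: transfect HepG2 with multiple reporter transcription units; dose chemicals 24 h; isolate RNA; RT-PCR; label with 6-FAM primer extension; HpaI digest; capillary electrophoresis. Curves fitted both directions against DMSO.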
# [13] = target: Nuclear receptor subfamily 1 group I member 3 (Homo sapiens) (UniProt Q14994); assay: ATG_CAR_TRANS: Attagene TRANS-FACTORIAL HepG2 Assay for human Constitutive Androstane Receptor (CAR) (AID 2282969; active = hit-call score of the fitted dose curve at least 0.9, where 1 is the maximum;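 also: activators raise reporter mRNA above DMSO so AC50 marks induction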); details: HepG2 Attagene TRANS-FACTORIAL CAR reporter
# Chain of Nuclear receptor subfamily 1 group I member 3 (Homo sapiens) (Q14994 whole entry, looked up, the tested form may be a part): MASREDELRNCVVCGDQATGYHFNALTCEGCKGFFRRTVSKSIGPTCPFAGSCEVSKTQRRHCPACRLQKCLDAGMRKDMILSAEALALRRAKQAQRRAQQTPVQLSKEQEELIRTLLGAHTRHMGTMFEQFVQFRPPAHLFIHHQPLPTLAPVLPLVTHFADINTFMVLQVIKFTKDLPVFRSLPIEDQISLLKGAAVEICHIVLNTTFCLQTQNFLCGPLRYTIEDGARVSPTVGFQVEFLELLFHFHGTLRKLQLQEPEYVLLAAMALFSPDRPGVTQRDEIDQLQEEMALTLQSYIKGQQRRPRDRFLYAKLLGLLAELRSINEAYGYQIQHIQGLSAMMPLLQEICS
# How it was run: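 Steps: transient transfection of HepG2 with multiple GAL4-UAS reporter units; 24 h compound incubation; RNA isolation, RT-PCR, 6-FAM primer extension, HpaI digest; capillary electrophoresis. Gain-of-signal relative to DMSO negative control.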
# [14] = target: Estrogen receptor (Homo sapiens) (UniProt P03372); assay: ATG_ERa_TRANS: Attagene TRANS-FACTORIAL HepG2 Assay for human Estrogen Receptor alpha (ERa) (AID 2282970; active = hit-call score of the fitted dose curve at least 0.9, where 1 is the maximum); details: HepG2 Attagene TRANS ERa GAL4 reporter, mRNA
# Chain of Estrogen receptor (Homo sapiens) (P03372 whole entry, looked up, the tested form may be a part): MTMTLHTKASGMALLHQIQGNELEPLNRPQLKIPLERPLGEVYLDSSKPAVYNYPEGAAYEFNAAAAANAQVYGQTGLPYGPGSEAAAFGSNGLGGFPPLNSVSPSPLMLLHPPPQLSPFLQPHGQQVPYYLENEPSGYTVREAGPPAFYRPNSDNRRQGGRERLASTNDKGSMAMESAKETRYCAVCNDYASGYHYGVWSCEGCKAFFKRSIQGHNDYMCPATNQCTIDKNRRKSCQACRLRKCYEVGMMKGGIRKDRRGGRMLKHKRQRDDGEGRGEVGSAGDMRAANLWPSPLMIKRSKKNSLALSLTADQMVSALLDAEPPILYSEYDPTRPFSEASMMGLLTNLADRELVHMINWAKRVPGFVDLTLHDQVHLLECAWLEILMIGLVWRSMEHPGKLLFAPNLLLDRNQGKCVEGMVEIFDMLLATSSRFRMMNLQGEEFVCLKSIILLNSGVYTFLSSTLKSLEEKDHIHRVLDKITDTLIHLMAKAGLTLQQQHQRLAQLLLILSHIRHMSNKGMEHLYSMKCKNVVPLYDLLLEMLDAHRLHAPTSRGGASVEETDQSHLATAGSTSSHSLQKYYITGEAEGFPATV
# How it was run: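 Reporter mRNA induction after 24 hours, detected by fluorescent RT-PCR and capillary electrophoresis, gives the read-out. Cells are HepG2 transiently transfected with GAL4-UAS reporter transcription units responding to chimeric NR-Gal4. Activity is taken as gain of signal over DMSO baseline.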
# [15] = target: X-box-binding protein 1 (Homo sapiens) (UniProt P17861); assay: ATG_Xbp1_CIS: Attagene CIS-FACTORIAL HepG2 Assay for human X-box Binding Protein 1 (XBP1) (AID 2282972); details: HepG2 XBP1 cis-element reporter, Attagene multiplex; actives raise or lower the signal
# Chain of X-box-binding protein 1 (Homo sapiens) (P17861 whole entry, looked up, the tested form may be a part): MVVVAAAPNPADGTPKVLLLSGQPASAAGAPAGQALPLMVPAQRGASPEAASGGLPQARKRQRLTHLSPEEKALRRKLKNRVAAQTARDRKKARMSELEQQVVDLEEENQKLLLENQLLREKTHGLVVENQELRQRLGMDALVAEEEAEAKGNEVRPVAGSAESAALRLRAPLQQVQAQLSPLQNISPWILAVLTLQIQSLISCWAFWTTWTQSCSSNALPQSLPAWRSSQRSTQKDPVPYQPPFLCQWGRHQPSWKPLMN
# How it was run: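 Read-out: fluorescent reporter mRNA fragments resolved by capillary electrophoresis after RT-PCR. Human HepG2 liver cells carried transfected cis-promoter reporter units and were exposed to chemicals for 24 hours. Gain or loss of signal fitted relative to DMSO baseline.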
# [16] = target: Steroid hormone receptor ERR1 (Homo sapiens) (UniProt P11474); assay: ATG_ERRa_TRANS: Attagene TRANS-FACTORIAL HepG2 Assay for human Estrogen-Related Receptor alpha (ERRa) (AID 2282971; active = hit-call score of the fitted dose curve at least 0.9, where 1 is the maximum); details: HepG2 Attagene TRANS reporter, ERRa transactivation
# Chain of Steroid hormone receptor ERR1 (Homo sapiens) (P11474 whole entry, looked up, the tested form may be a part): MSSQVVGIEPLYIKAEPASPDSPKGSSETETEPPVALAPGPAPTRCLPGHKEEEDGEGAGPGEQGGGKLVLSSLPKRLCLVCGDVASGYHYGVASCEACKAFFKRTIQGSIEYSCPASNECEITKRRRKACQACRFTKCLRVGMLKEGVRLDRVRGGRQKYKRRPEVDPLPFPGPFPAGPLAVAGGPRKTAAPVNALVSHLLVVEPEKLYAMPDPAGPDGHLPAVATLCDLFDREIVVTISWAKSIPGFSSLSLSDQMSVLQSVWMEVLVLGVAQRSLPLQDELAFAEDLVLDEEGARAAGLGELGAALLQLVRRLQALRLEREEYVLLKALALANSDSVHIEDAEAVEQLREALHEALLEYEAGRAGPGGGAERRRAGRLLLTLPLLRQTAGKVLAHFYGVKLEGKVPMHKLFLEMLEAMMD
# How it was run: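 Transfected HepG2, 24 h dosing, ERRa-Gal4 chimera driving GAL4-UAS reporter. Readout: reporter mRNA via RT-PCR plus capillary electrophoresis (fluorescence). Positive direction vs DMSO control.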
# [17] = target: Estrogen-related receptor gamma (Homo sapiens) (UniProt P62508); assay: ATG_ERRg_TRANS: Attagene TRANS-FACTORIAL HepG2 Assay for human Estrogen-Related Receptor gamma (ERRg) (AID 2282977; active = hit-call score of the fitted dose curve at least 0.9, where 1 is the maximum;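 also: hits increase reporter signal over DMSO so potencies reflect activators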); details: HepG2 Attagene TRANS reporter, ERRg transactivation
# Chain of Estrogen-related receptor gamma (Homo sapiens) (P62508 whole entry, looked up, the tested form may be a part): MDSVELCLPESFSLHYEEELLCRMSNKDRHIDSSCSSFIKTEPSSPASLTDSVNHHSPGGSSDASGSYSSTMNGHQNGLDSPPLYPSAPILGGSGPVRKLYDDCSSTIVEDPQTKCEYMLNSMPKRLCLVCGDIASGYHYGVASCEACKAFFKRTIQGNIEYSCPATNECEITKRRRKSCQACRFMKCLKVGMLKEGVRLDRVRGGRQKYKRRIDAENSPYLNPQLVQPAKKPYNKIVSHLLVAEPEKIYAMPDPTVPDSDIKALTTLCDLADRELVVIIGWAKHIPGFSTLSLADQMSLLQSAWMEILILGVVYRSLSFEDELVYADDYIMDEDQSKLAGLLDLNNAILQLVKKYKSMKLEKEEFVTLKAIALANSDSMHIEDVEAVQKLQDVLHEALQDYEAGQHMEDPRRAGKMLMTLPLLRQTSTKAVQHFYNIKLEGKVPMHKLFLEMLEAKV
# How it was run: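 Induction of reporter transcripts through a chimeric NR-Gal4 protein is quantified in transfected human HepG2 liver cells after 24 h chemical exposure, using RT-PCR with capillary electrophoresis detection and DMSO as baseline.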
# [18] = ATG_GAL4_TRANS: Attagene TRANS-FACTORIAL HepG2 Assay for GAL4 (Internal Marker) (AID 2282976; active = hit-call score of the fitted dose curve at least 0.9, where 1 is the maximum); details: HepG2 Attagene TRANS GAL4 internal marker reporter
# How it was run: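 RT-PCR/capillary electrophoresis readout of reporter mRNA. HepG2, transient MRTU transfection (GAL4-UAS reporters), 24 h compound exposure. Background-control endpoint, positive direction vs DMSO baseline.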
# [19] = target: Androgen receptor (Homo sapiens) (UniProt P10275); assay: ATG_AR_TRANS: Attagene TRANS-FACTORIAL HepG2 Assay for human Androgen Receptor (AR) (AID 2282973; active = hit-call score of the fitted dose curve at least 0.9, where 1 is the maximum); details: HepG2 Attagene TRANS-FACTORIAL AR reporter transcription
# Chain of Androgen receptor (Homo sapiens) (P10275 whole entry, looked up, the tested form may be a part): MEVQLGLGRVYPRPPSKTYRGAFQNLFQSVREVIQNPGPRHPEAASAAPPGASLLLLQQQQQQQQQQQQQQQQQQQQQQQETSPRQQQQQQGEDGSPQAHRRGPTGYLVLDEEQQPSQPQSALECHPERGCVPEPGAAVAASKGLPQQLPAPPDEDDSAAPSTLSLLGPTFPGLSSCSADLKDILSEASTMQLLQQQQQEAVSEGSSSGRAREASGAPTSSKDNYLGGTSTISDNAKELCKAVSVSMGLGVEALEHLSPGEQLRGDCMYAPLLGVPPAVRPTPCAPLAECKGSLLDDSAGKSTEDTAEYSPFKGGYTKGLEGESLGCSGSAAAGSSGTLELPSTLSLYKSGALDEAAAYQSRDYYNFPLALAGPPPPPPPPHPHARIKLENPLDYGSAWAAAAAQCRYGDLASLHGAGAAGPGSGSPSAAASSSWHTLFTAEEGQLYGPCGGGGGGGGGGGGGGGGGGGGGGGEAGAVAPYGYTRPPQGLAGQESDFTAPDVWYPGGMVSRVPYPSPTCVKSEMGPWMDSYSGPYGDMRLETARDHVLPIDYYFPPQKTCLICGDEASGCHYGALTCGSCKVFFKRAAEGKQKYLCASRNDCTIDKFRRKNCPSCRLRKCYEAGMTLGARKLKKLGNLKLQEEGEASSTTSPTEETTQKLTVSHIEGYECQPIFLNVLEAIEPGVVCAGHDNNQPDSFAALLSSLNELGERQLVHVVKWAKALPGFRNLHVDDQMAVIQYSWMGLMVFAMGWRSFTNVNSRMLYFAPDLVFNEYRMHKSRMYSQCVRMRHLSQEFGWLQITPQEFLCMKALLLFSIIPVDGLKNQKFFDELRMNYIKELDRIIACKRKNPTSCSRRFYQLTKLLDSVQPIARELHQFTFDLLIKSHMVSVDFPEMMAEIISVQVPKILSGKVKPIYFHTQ
# How it was run: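 Readout is reporter transcript abundance, quantified by fluorescent RT-PCR products separated on capillary electrophoresis. Human HepG2 liver cells carried transiently transfected NR-Gal4 chimera plus GAL4-UAS reporter constructs and were dosed for 24 h; activity scored upward versus DMSO.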
smiles,measurement,setting,value
Cc1ccc([N+](=O)[O-])cc1,outcome,[1],inactive
same,outcome,[2],inactive
same,outcome,[3],inactive
same,outcome,[4],inactive
same,outcome,[5],inactive
same,outcome,[6],inactive
same,outcome,[7],inactive
same,outcome,[8],inactive
same,outcome,[9],inactive
same,outcome,[10],inactive
same,outcome,[11],inactive
same,outcome,[12],inactive
same,outcome,[13],inactive
same,outcome,[14],inactive
same,outcome,[15],inactive
Nc1ccc(N=Nc2ccccc2)cc1,AC50,[1],57.7 µM (active)
same,AC50,[2],77.9 µM (active)
same,AC50,[3],40.7 µM (active)
same,outcome,[4],inactive
same,outcome,[5],inactive
same,outcome,[6],inactive
same,outcome,[7],inactive
same,AC50,[8],52.2 µM (active)
same,AC50,[9],27.4 µM (active)
same,AC50,[10],100 µM (active)
same,outcome,[11],inactive
same,AC50,[12],54 µM (active)
same,AC50,[14],33 µM (active)
same,outcome,[16],inactive
same,AC50,[15],73.9 µM (active)
same,outcome,[17],inactive
O=P(OCCCl)(OCCCl)OCCCl,AC50,[1],43.6 µM (active)
same,outcome,[2],inactive
same,outcome,[3],inactive
same,outcome,[4],inactive
same,outcome,[5],inactive
same,outcome,[6],inactive
same,outcome,[7],inactive
same,outcome,[8],inactive
same,outcome,[9],inactive
same,outcome,[10],inactive
same,outcome,[11],inactive
same,outcome,[12],inactive
same,outcome,[13],inactive
same,outcome,[16],inactive
same,outcome,[15],inactive
same,outcome,[18],inactive
OCCCl,outcome,[1],inactive
same,outcome,[2],inactive
same,outcome,[3],inactive
same,outcome,[4],inactive
same,outcome,[5],inactive
same,outcome,[6],inactive
same,outcome,[7],inactive
same,outcome,[8],inactive
same,outcome,[9],inactive
same,outcome,[10],inactive
same,outcome,[11],inactive
same,outcome,[12],inactive
same,outcome,[13],inactive
same,outcome,[15],inactive
same,outcome,[18],inactive
COc1cc(C=O)cc2c1[C@H](COC(N)=O)[C@]1(OC(C)=O)ON2C[C@H]2[C@@H]1N2C(C)=O,AC50,[1],8.47 µM (active)
same,outcome,[2],inactive
same,outcome,[3],inactive
same,outcome,[4],inactive
same,outcome,[5],inactive
same,outcome,[6],inactive
same,AC50,[7],33.4 µM (active)
same,AC50,[8],0.0965 µM (active)
same,AC50,[9],0.157 µM (active)
same,AC50,[10],57.3 µM (active)
same,AC50,[11],60.4 µM (active)
same,AC50,[12],0.146 µM (active)
same,outcome,[14],inactive
same,outcome,[16],inactive
same,AC50,[15],33.4 µM (active)
same,outcome,[18],inactive
Brc1ccc(Oc2ccccc2)cc1,outcome,[1],inactive
same,outcome,[2],inactive
same,outcome,[3],inactive
same,outcome,[4],inactive
same,AC50,[5],100 µM (active)
same,AC50,[6],149 µM (active)
same,outcome,[7],inactive
same,outcome,[8],inactive
same,outcome,[9],inactive
same,outcome,[10],inactive
same,outcome,[11],inactive
same,outcome,[12],inactive
same,outcome,[14],inactive
same,outcome,[15],inactive
Cc1cc(N=Nc2ccccc2C)ccc1N,AC50,[1],13.9 µM (active)
same,AC50,[2],26.4 µM (active)
same,AC50,[3],23 µM (active)
same,outcome,[4],inactive
same,outcome,[5],inactive
same,outcome,[6],inactive
same,outcome,[7],inactive
same,AC50,[8],19 µM (active)
same,outcome,[9],inactive
same,outcome,[10],inactive
same,outcome,[11],inactive
same,AC50,[12],22.9 µM (active)
same,outcome,[13],inactive
same,outcome,[16],inactive
same,AC50,[15],19.3 µM (active)
same,outcome,[19],inactive
same,outcome,[17],inactive

# Source: PubChem BioAssay (EPA / NIEHS)
